# PubChem BioAssay AID1117264 (The Scripps Research Institute Molecular Screening Center, 2014)
# The whole screen tested about 89,000 compounds, of which about 440 (0.49%) were called active.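 How the source made its calls: active means inhibition above the mean inhibition across all screened compounds plus 3 SD (cut at about 11% in these data); inactive means the rest.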 Many of the other results were omitted from the sample, so actives are more common in it than they were.
# Molecular target: RNA-editing ligase 1, mitochondrial (Trypanosoma brucei brucei) (UniProt P86926)
# Sequence (P86926 whole entry, looked up): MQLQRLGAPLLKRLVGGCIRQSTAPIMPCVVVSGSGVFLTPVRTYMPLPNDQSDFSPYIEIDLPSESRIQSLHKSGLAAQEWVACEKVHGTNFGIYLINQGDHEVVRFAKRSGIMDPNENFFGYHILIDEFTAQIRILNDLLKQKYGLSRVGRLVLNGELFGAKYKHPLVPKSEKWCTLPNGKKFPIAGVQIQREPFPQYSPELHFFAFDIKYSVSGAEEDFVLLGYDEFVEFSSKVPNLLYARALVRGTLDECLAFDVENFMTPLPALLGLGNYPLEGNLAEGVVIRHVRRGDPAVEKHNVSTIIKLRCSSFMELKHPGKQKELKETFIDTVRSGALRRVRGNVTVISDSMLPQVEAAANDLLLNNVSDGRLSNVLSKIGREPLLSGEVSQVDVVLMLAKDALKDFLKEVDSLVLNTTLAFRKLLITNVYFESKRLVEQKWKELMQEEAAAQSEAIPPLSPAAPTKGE
# Experiment: T. brucei editing ligase REL1 blockade – biochemical, FRET fluorescence, primary screen (AID 1117264);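 further: 0% = plate median of test wells and 100% = NSC42067 control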
# Conditions: TbREL1 RNA ligation, at 9.66 µM, hits give high values
row,Structure (SMILES),inhibition
1,COC(=O)c1cc(S(=O)(=O)N2CCN(C(=O)C3CCCO3)CC2)cn1C (configuration not stated),0.88% (inactive)
2,O=C(Nc1cccc(F)c1)NC1CCCCCCC1,12% (active)
3,O=[N+]([O-])c1ccc2c(c1)C(O)n1nc(-c3ccccc3)nc1S2 (configuration not stated),5.85% (inactive)
4,Cc1c(Cl)cccc1NC(=O)NCCCN1CCCC1=O,5.26% (inactive)
5,CC(C)CNC(=O)OCc1cn(Cc2ccc(F)cc2)nn1,-1.2% (inactive)
6,CCC(C)C(N=C1NS(=O)(=O)c2ccccc21)C(=O)N1CCC(C)CC1 (configuration not stated),-0.06% (inactive)
7,COc1ccc([N+](=O)[O-])cc1N(CC(=O)Nc1ccccc1C(=O)N1CCOCC1)S(C)(=O)=O,-1.27% (inactive)
8,CCOC(=O)C1C(c2ccc(O)cc2)NC(=O)NC1(O)C(F)(F)F (configuration not stated),-0.27% (inactive)
9,COc1cc(NC(=O)CSC(=S)N2CCCC2)c(OC)cc1Cl,6.87% (inactive)
10,Cc1cccc(C(=O)Nc2ccc3c(c2)C(=O)N(CC(C)C)C3=O)c1,5.77% (inactive)
11,COc1cccc(NC(=O)CN(C)C(=O)CSCc2nc3scc(-c4cccs4)c3c(=O)[nH]2)c1,-0.31% (inactive)
12,O=S1(=O)CC(N2CCN(CCO)CC2)CN1Cc1cn(Cc2cccc(Cl)c2)nn1 (configuration not stated),0.87% (inactive)
13,CC1CN(CC(=O)NC(C)c2ccccc2)CC(C)O1 (configuration not stated),1.72% (inactive)
14,COCCCn1c(SCC(=O)Nc2oc(C)c3c(C)n[nH]c(=O)c23)nc2sc3c(c2c1=O)CCC3,-6.64% (inactive)
15,CC(C)C[C@@H](CO)N1CCN(Cc2ccc(O)cc2)CCC1=O,-1.07% (inactive)
16,COC(=O)C1=C(C)N(c2ccc(Br)cc2)C(=O)/C1=C\c1ccco1,4.92% (inactive)
17,COc1ccccc1NC(=S)N1CCN(C(c2ccccc2)c2ccccc2)CC1,-6.34% (inactive)
18,CC(=O)c1c(C)oc2ccc(NS(=O)(=O)c3ccc(C(=O)O)cc3)cc12,2.43% (inactive)
19,COc1ccc(C2COC(=O)C2=N)c(NC(=O)c2ccccc2)c1 (configuration not stated),-1.11% (inactive)

row,Structure (SMILES),inhibition
1,Cc1cccc(NC(=O)CN2CCN(CC(=O)NCC3(N4CCCCC4)CCCCC3)CC2)c1C,-4.34% (inactive)
2,O=C1CC(N2CCN(C(c3ccccc3)c3ccccc3)CC2)C(=O)N1 (configuration not stated),4.81% (inactive)
3,COc1cc(/C=C/C(=O)OCC(=O)NC2CC2)cc(OC)c1OC,8.18% (inactive)
4,N#Cc1ccc(C2N=C(c3ccccc3)NO2)cc1 (configuration not stated),9.48% (inactive)
5,CCOC(=O)C1=C(CC)Nc2ccccc2N=C1N,3.99% (inactive)
6,CCC1CCCCN1CCCNC(=O)C1CCC(Cn2c(=O)[nH]c3ccccc3c2=O)CC1 (configuration not stated),0.83% (inactive)
7,COc1cc(S(=O)(=O)N2CCN(C(=O)C3CC3)CC2)ccc1NC(C)=O,4.21% (inactive)
8,Cc1c(CCC(=O)N[C@@H](CC(C)C)C(=O)O)c(=O)oc2c(C)c3oc4c(c3cc12)CCCC4,0.56% (inactive)
9,COCc1c(N)c(C)nc(Cl)c1C#N,11.8% (active)
10,CCOC(=O)C1CCN(CC(=O)Nc2ccc(OC)c(S(=O)(=O)N3CCCCC3)c2)CC1,2.37% (inactive)
11,Nn1c(SCC(=O)NC2CCCc3ccccc32)nnc1C1CC1 (configuration not stated),0.24% (inactive)
12,Cc1c(S(=O)(=O)NC(C)c2ccccc2)c(=O)n(C)c(=O)n1C (configuration not stated),0.77% (inactive)
13,O=C(COC(=O)CNS(=O)(=O)c1ccccc1)NC12CC3CC(CC(C3)C1)C2,-1.46% (inactive)
14,Cc1ccc(NS(=O)(=O)c2ccc(C(C)C)cc2)cc1S(=O)(=O)N1CCOCC1,-0.97% (inactive)
15,COC(=O)C(C)Oc1ccc2c(c1)O/C(=C\c1cccc(Br)c1)C2=O (configuration not stated),1.78% (inactive)
16,C=CCn1c(=S)[nH]c2scc(-c3ccco3)c2c1=O,20.5% (active)
17,COc1cccc2c1CCC(NC(C)=O)C2=O (configuration not stated),0.33% (inactive)
18,Fc1cc(Br)ccc1NC(=S)Nc1cccnc1,-1.64% (inactive)
19,COc1ccc(Br)c(Cn2c(C)c(C(=O)NCc3cccs3)sc2=O)c1,2.25% (inactive)

row,Structure (SMILES),inhibition
1,CCc1ccc(N(CC(=O)NCc2cccnc2)S(=O)(=O)c2ccccc2)cc1,-1.98% (inactive)
2,CCOC(=O)C1CCN(c2c(Nc3cc(C)cc(C)c3)c(=O)c2=O)CC1,-4.56% (inactive)
3,Cc1cccc(N2CCN(C(c3ccccc3)c3nnnn3CC3CCCO3)CC2)c1C (configuration not stated),-2.64% (inactive)
4,CCOC(=O)N1CCN(Cc2nc(Cc3cccc(C(F)(F)F)c3)no2)CC1,1.05% (inactive)
5,COC(=O)C1=C(C)N(Cc2ccccc2)C(=NCCCOC(C)C)N[C@H]1c1ccccc1,8.47% (inactive)
6,CCOC(=O)COc1cc(OCC(=O)OCC)c2c(=O)cc(-c3ccccc3)oc2c1,2.07% (inactive)
7,Cc1sc2ncn(CC(=O)NCCN(C)C)c(=O)c2c1S(=O)(=O)N1CCC(C)CC1,-1.59% (inactive)
8,O=C(NCC(c1ccco1)N1CCc2ccccc21)c1cccc(F)c1 (configuration not stated),-8.09% (inactive)
9,O=C(CSc1nc(O)c(Cc2ccccc2)c(=O)[nH]1)Nc1nc2c(s1)CCCC2,-3.09% (inactive)
10,CC1=C(C(=O)N(C)C)C(c2ccccc2OC(F)F)NC(=O)N1 (configuration not stated),-1.25% (inactive)
11,COc1ccccc1-n1cnc2cc(NS(=O)(=O)c3ccccc3)ccc21,0.63% (inactive)
12,Cc1ccccc1NC(=O)Cn1cc(C(=O)C2CC2)c2ccccc21,2.47% (inactive)
13,O=C(Nc1ccon1)c1nc[nH]c1C(=O)NCc1ccccc1,5.43% (inactive)
14,O=C(N/N=C/c1cccc([N+](=O)[O-])c1)c1ccncc1,7.99% (inactive)
15,COC(=O)CN1C(=O)[C@H]2[C@@H](/C=C/c3ccccc3)N3C(=O)CN(CC4CC4)C(=O)[C@@]3(Cc3ccccc3)[C@H]2C1=O,-1.86% (inactive)
16,Cc1cc(C)cc(N(CC(=O)NC2CCCC2)C(=O)CCC(=O)Nc2cc(C)on2)c1,0.2% (inactive)
17,CCCn1c(CCNc2nc(-c3ccc(OC)cc3)cs2)nc2ccccc21,1.63% (inactive)
18,COc1cc(NC(=O)CCS(=O)(=O)c2ccc3c(c2)oc(=O)n3C)cc(OC)c1,12.5% (active)
19,O=C(CSc1nc2ccccc2nc1N1CCCCC1)N1CCN(S(=O)(=O)c2cccc([N+](=O)[O-])c2)CC1,-1.26% (inactive)
